The text below walks through data of PubChem BioAssay (EPA / NIEHS).

The source made the active and inactive calls. Rule for the calls: active = hit-call score of the fitted dose curve at least 0.9, where 1 is the maximum; inactive = score below 0.9.

Read-out in this experiment: Matrix Metallopeptidase 9 (MMP9), MMP9 (gene 4318)
The experiment can be described thus: BSK_KF3CT_MMP9: BioMAP Diversity Plus: KF3CT Assay for Matrix Metallopeptidase 9 (MMP9) Biomarker Activity (AID 2283074). As to conditions: primary human keratinocytes with fibroblasts; actives raise or lower the signal. Here is the method: BSK_KF3CT is a cell-based, multiplexed-readout assay that uses keratinocytes and foreskin fibroblasts, a human skin primary cell co-culture, with measurements taken at 24 hours after chemical dosing in a 96-well plate.BSK_KF3CT_MMP9 is an assay component measured in the BSK_KF3CT assay. It measures MMP-9 antibody related to regulation of gene expression using ELISA technology.Data from the assay component BSK_KF3CT_MMP9 was analyzed into 1 assay endpoint. This assay endpoint, BSK_KF3CT_MMP9, was analyzed with bidirectional fitting relative to DMSO as the negative control and baseline of activity. Using a type of binding reporter, gain or loss-of-signal activity can be used to understand changes in the signaling as they relate to the gene MMP9. Furthermore, this assay endpoint can be referred to as a primary readout, because this assay has produced multiple assay endpoints where this one serves a signaling function. To generalize the intended target to other relatable targets, this assay endpoint is annotated to the protease intended target family, where the subfamily is matrix metalloproteinase.
The levels of cell surface (or secreted, indicated by the prefix "s") biomarker endpoints were measured by ELISA. Overt cytotoxicity to cells in confluent adherent cultures (all systems other than the BT system) was assessed by measuring total protein levels using sulforhodamine B (SRB) staining in parallel cultures at the time of biomarker measurements, indicated as SRB endpoints. For proliferation assays for adherent cell types, individual cell types are cultured at sub-confluence and relative cell numbers quantified by SRB staining at time points optimized for each system (48 h: 3C and CASM3C systems; 72 h: BT and HDF3CGF systems; 96 h: SAg system). SRB was performed by staining cells with 0.1% SRB after fixation with 10% TCA and reading wells at 560 nm.Viability and proliferation of PBMC (T cells) was quantified by Alamar Blue reduction for the SAg and BT systems. For PBMC viability (referred to as PBMC Cytotoxicity within the assay endpoint names), cells were plated (75,000/well in a 96-well plate) and then chemical samples added for 1 h before addition of activators, SEB and TSST-1 (20 ng/mL final concentration each). Cells were incubated for 90 h. Then, Alamar Blue (20 uL/well) (Invitrogen, Cat DAL1100) was added for 6 h, and the plates were read with a fluorescence microplate reader at 546/580 nm (excitation/emission). For PBMC proliferation, cells were plated and activated as above but incubated for only 16 h prior to addition of Alamar Blue. Plates were read after 6 h.
A word on the AC50: it is the concentration at which the activity in the assay is half-maximal. With `Cc1ccccc1OP(=O)(Oc1ccccc1)Oc1ccccc1`, the AC50 was 8.99 µM (active).

Take `Clc1cccc(Cl)c1`: the outcome was inactive.

In the case of `O=[N+]([O-])c1ccc(Nc2ccccc2)cc1`, the outcome was inactive.

With `CCC(C)(C#N)N=NC(C)(C#N)CC` (stereo not given), the outcome was inactive.

For the compound `O=c1oc2ccccc2c(O)c1C(CC(O)c1ccc(-c2ccc(Br)cc2)cc1)c1ccccc1` (stereo not given), the AC50 was 19.1 µM (active).

Take `CCOP(=O)(OCC)OC(=CCl)c1ccc(Cl)cc1Cl`: the AC50 was 31.9 µM (active).

On to `N#CCCC(Br)(C#N)CBr` (stereo not given), for which the AC50 is 20 µM (active).

Take `CCCCN(CCCC)C(=S)[S-].CCCCN(CCCC)C(=S)[S-].[Ni+2]`: the outcome was inactive.

`Cc1cc(C)cc(C)c1`: the result was inactive.

On to `O=[N+]([O-])c1cccc2ccccc12`, for which the outcome was inactive.

Take `O=C(CCl)NCO`: the result was inactive.

Regarding `CCCCCCCCCCCCN(C)C`, the outcome was inactive.

As to `OCCCCO`, the outcome was inactive.

On to `O=C(Cc1ccccc1)OCCc1ccccc1`, for which the result was inactive.

As to `N#Cc1cccnc1`, the result was inactive.

Regarding `Oc1cc(Cl)c(Cl)cc1Cl`, the result was inactive.

For `O=S(=O)(C(Cl)(Cl)Cl)C(Cl)(Cl)Cl`, the AC50 is 2.22 µM (active).

For `O=C(O)COc1cc(Cl)c(Cl)cc1Cl`, the outcome was inactive.

On to `Oc1cccc(-c2ccccc2)c1`, for which the AC50 was 31.5 µM (active).

As to `Oc1c(Cl)cc(Cl)cc1Cl`, the outcome was inactive.

Consider `c1ccc2sc(SNC3CCCCC3)nc2c1`, for which the result was inactive.

`COc1ccccc1N`: the result was inactive.

With `COCC(=O)N(c1c(C)cccc1C)[C@H](C)C(=O)OC`, the result was inactive.

`CC(C)N(C(=O)CCl)c1ccccc1`: the AC50 was 29.6 µM (active).

As for `Nc1c(Oc2ccccc2)cc(O)c2c1C(=O)c1ccccc1C2=O`, the outcome was inactive.

In the case of `Cc1ccccc1OP(=O)(Oc1ccccc1C)Oc1ccccc1C`, the AC50 was 5.56 µM (active).

Regarding `NC(=O)CCl`, the result was inactive.

As for `C#CCOC(=O)/C=C(C)/C=C/CC(C)CCCC(C)C` (stereo not given), the result was inactive.

With `Cc1cc(Cl)ccc1N`, the result was inactive.

As to `Cc1cccc(OP(=O)(Oc2cccc(C)c2)Oc2cccc(C)c2)c1`, the AC50 is 20.3 µM (active).

For `Nc1ccc(N)cc1`, the result was inactive.

On to `OCCN(CCO)CCO`, for which the outcome was inactive.

With `O=S(=O)(c1ccc(Cl)cc1)c1cc(Cl)c(Cl)cc1Cl`, the AC50 was 0.58 µM (active).

Regarding `Cc1c([N+](=O)[O-])c(C)c([N+](=O)[O-])c(C(C)(C)C)c1[N+](=O)[O-]`, the AC50 was 31.1 µM (active).

In the case of `CCOP(=O)(OCC)SCCSCC`, the result was inactive.

For the compound `CCOC(=O)CC(=O)CCl`, the result was inactive.

With `CCCCOC(=O)COC(=O)c1ccccc1C(=O)OCCCC`, the result was inactive.

Take `CCCCCCCCCCCCc1cccc(S(=O)(=O)O)c1`: the AC50 was 18 µM (active).

For `O=C(O)C1(c2ccc3c(c2)OC[C@H](Cc2ccc(-c4ccccc4)cc2)[C@H]3O)CCCC1`, the AC50 was 12.9 µM (active).

For `CC(C)=CC1C(C(=O)OCc2cccc(Oc3ccccc3)c2)C1(C)C` (stereo not given), the outcome was inactive.
